The text below walks through data of PMC5540273 (PLoS ONE, 2017).

Molecules are shown by their SMILES.
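Further: KINOMEscan kinase panel screen.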

The first assay relates to PHKG2. Conditions: concentration: 1 μM, replicates: in singlicate; n = 1.
Take `O=C(Nc1cccc(-c2nn3ccccc3c2-c2ccnc(Nc3cccc(C(F)(F)F)c3)n2)c1)c1c(F)cccc1F` [GSK292658]: the “%Inh” value was 0%. Still for that read-out and setting: the value for `O=C(NC1CCN(c2ccnc(Nc3ccc(F)cc3)n2)C1)c1cc2ccccc2s1` (centres unmarked) [GSK1379716] was 7%; that for `COc1cc(Nc2nccc(-c3c(-c4cccc(NC(=O)c5c(F)cccc5F)c4)nn4ncccc34)n2)cc(OC)c1OC` [GSK327238] was 3%; that for `COc1cccc(-c2ccc3c(NC(=O)C4CC4)n[nH]c3n2)c1` [SB-710903] was 0%. `Cn1cc(-c2ccc3c(c2)CCN3C(=O)Cc2cccc(Cl)c2)c2c(N)ncnc21` [GSK2606590]: the “%Inh” value is given as 0%.

In the next assay the test system is PIK3C2B. The note with it: concentration: 1 μM, replicates: in singlicate; n = 1.
As to `FC(F)(F)c1ccc(/C=C/c2cncnc2Nc2ccc3[nH]c(Cc4ccccc4)nc3c2)cc1` [GW709199], the “%Inh” value stood at 0%. On the same count and under the same terms, the same measure for `COc1ccc(Nc2nccc(NCCNC(=O)c3cc4ccccc4s3)n2)cc1` [GSK1379896]: 0%.

On to `Cl.Cl.NCC(NCc1ccc(-c2ccnc3[nH]ccc23)s1)c1ccccc1` (centres unmarked) [GSK1321565], for which the “%Inh” value is given as 0%. On the same count and under the same terms, the same measure for `O=C(Nc1cccc(-c2nn3ncccc3c2-c2ccnc(Nc3ccccc3)n2)c1)c1c(F)cccc1F` [GSK198271]: 0%; for `Cn1cc(-c2ccc3c(c2)CCN3C(=O)Cc2cccc(F)c2)c2c(N)ncnc21` [GSK2603358]: 80%. The same measure, in the same setting: the value for `Nc1ncc(-c2cccnc2)c2scc(-c3ccc4c(c3)CCN4C(=O)Cc3ccccc3)c12` [GSK683281] was 0%; that for `COC(=O)Nc1nc2cc(Oc3ccc(NC(=O)Nc4cc(C(F)(F)F)ccc4F)cn3)ccc2[nH]1.Cl.Cl` [GW681170] was 0%. On the same count and under the same terms, the value for `CCn1c(-c2nonc2N)nc2c(C#CC(C)(C)O)nc(OC[C@H](N)c3ccccc3)cc21` [GSK943949] was 0%; that for `COc1ccc(Nc2nccc(N3CCC(NC(=O)Nc4cccc(OC)c4)C3)n2)cc1` (centres unmarked) [GSK1379742] was 13%. As for `O=C(Nc1cccc(Oc2ccc3nc(NC(=O)C4CC4)cn3n2)c1)c1ccccc1C(F)(F)F`, the “%Inh” value is recorded as 0%. With `Fc1ccc(-c2ncn(C3CCNCC3)c2-c2ccnc(Oc3ccc(-c4ccccc4)cc3)n2)cc1` [SB-245391], the “%Inh” value was determined as 27%. Take `CC(=O)Nc1nc2cnc(Nc3cc(NC(=O)c4cccc(C5(C#N)CC5)c4Cl)ccc3C)nc2s1`: the “%Inh” value turned out to be 0%. On the same count and under the same terms, the same measure for `Clc1ccc(-c2nn3ncccc3c2-c2ccnc(Nc3ccc4c(c3)OCCO4)n2)cc1` [GW829116]: 0%; for `O=C(Nc1ccccc1F)NC1CCN(c2ccnc(Nc3ccc(F)cc3)n2)CC1` [GSK1379800]: 0%; for `c1ccc(-c2cnc3nccnn23)cc1` [AH20685]: 0%. In the case of `COc1cc2c(cc1OCCN1CCNCC1)ncc1c3ccc(C#N)cc3[nH]c21`, the “%Inh” value amounted to 0%.

Consider `COc1cccc(C2=C(Nc3ccc(Cl)c(C(=O)O)c3)C(=O)NC2=O)c1` [SB-390769], for which the “%Inh” value came to 0%. Take `O=C(O)C(F)(F)F.O=C(O)C(F)(F)F.O=c1[nH]ccc2nc(N[C@@H]3CCCNC3)nc(Nc3ccc(S(=O)(=O)N4CCOCC4)cc3)c12` [GSK2177277]: the “%Inh” value amounted to 51%. Still for that read-out and setting: the same measure for `COc1cccc(NC(=O)NC2CCN(c3ccnc(Nc4cc(OC)c(OC)c(OC)c4)n3)C2)c1` (centres unmarked) [GSK1379763]: 0%.

On to `O=c1[nH]cc(-c2ccc(N3CCOCC3)cc2)c2sc(-c3cn[nH]c3)cc12` [GSK2276055], for which the “%Inh” value is recorded as 9%. With `Nc1ncc(-c2ccc3nccc(-c4ccncc4)c3c2)cc1S(=O)(=O)N1CCOCC1` [GSK1627798], the “%Inh” value is 99.5%.

As to `Cl.c1ccc(-c2ccc3c(Nc4ccc5[nH]ncc5c4)ccnc3c2)nc1` [GW440137], the “%Inh” value amounted to 3%. Still for that read-out and setting: the value for `Cc1ccc(C)c(NC(=O)NC2CCN(c3ccnc(Nc4ccc(F)cc4)n3)C2)c1` (centres unmarked) [GSK1379720] was 0%; that for `Cl.Cl.NCC(NC(=O)c1cc(-c2ccccc2)c(-c2ccnc3[nH]ccc23)s1)c1ccccc1` (centres unmarked) [GSK1321561] was 0%. Same read-out and setting: the same measure for `Cc1occc1-c1ncc(OC[C@@H](N)Cc2c[nH]c3ccccc23)cc1-c1ccc2[nH]nc(C)c2c1.O=C(O)C(F)(F)F` [GSK682037]: 0%; for `CN(c1ccc(NC(=O)Nc2cc(C(F)(F)F)ccc2F)cc1)c1ccnc(Nc2ccc(S(N)(=O)=O)cc2)n1` [GW809893]: 29%; for `CC(C)c1nc(-c2cccc(NS(=O)(=O)c3c(F)cccc3F)c2F)c(-c2ccnc(Nc3ccc(N4CCOCC4)nc3)n2)s1` [GSK2008607]: 49%.
